Measurements taken from PubChem BioAssay (NCATS).
Inconclusive results are not listed. Entries that show only a call come without a potency. Values without a mark were called inactive. Calls of active or inactive are those of the source. Calls follow the shape of the dose curve; as a rule, active = well fitted curve in the direction sought with a large enough effect; inconclusive = small, poorly fitted or top-dose-only effect, or another doubt; inactive = no such curve, though single readings can be large; an effect the other way counts as inactive or inconclusive.

What was measured:
Hek293T = test: Primary qHTS to identify gynecologic anti-cancer compounds using libraries of approved drugs and bioactive compounds (AID 1345084); conditions: Gynecologic cancer cell panel viability, ATPlite luminescence, 48 h, control line for the selectivity index; series mostly up to 57.5 µM; also: nearly all actives have a fitted effect of over 55% in size
Outline: (§1)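 Luminescence from the ATPlite ATP-monitoring reagent indicates viable cell number; lower signal means cytotoxicity. Cells received compound 16 h after seeding and were exposed for 48 h across five concentrations.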

JEG-3 = test: as above; conditions: Gynecologic cancer cell panel viability, ATPlite luminescence, 48 h; series mostly up to 57.5 µM
Outline: as §1

OV90 = test: as above; conditions: Gynecologic cancer cell panel viability, ATPlite luminescence, 48 h; series mostly up to 57.5 µM
Outline: as §1

PA-1 = test: as above; conditions: Gynecologic cancer cell panel viability, ATPlite luminescence, 48 h; series mostly up to 57.5 µM
Outline: as §1

SKOV3 = test: as above; conditions: Gynecologic cancer cell panel viability, ATPlite luminescence, 48 h; series mostly up to 57.5 µM
Outline: as §1

Tov-21-G = test: as above; conditions: Gynecologic cancer cell panel viability, ATPlite luminescence, 48 h; series mostly up to 57.5 µM
Outline: as §1

Tov112D = test: as above; conditions: Gynecologic cancer cell panel viability, ATPlite luminescence, 48 h; series mostly up to 57.5 µM
Outline: as §1

[1] = Drug repurposing screens with cells derived from glioblastoma tumor samples (AID 1345199); conditions: GBM patient neurospheres viability, ATP luminescence, 48 h; also: nearly all actives have a fitted effect of over 40% in size; also: potency is read from the fitted curve at half-maximal effect
Outline: (§2)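 Primary testing used CD133+ neurospheres from four GBM patients, seven concentrations, 48 h exposure and ATP-based viability; confirmation added three slower-growing patient lines.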

astro = test: as above; conditions: viability, ATP luminescence, 48 h; series mostly up to 45.9 µM
Outline: as §2

[2] = at 45.9 µM (top of the series), tumour line B
[3] = at 45.9 µM (top of the series), tumour line D
[4] = at 46 µM (top of the series), tumour line A
[5] = at 46.1 µM (top of the series), tumour line C
[6] = at 20 µM (top of the series), tumour line C
[7] = at 21.2 µM (top of the series), tumour line B
[8] = at 21.2 µM (top of the series), tumour line D
[9] = at 21.3 µM (top of the series), tumour line A

| Structure (SMILES) | outcome (Hek293T) | outcome (JEG-3) | Potency (OV90) | outcome (PA-1) | outcome (SKOV3) | outcome (Tov-21-G) | outcome (Tov112D) | activity, negative = cell killing [1, 2] [%] | activity, negative = cell killing [1, 3] [%] | activity, negative = cell killing [1, 4] [%] | activity, negative = cell killing [1, 5] [%] | activity, negative = cell killing [1, 6] [%] | activity, negative = cell killing [1, 7] [%] | activity, negative = cell killing [1, 8] [%] | activity, negative = cell killing [1, 9] [%] | outcome (astro) | Potency ([1]; tumour line A) |
| --- | --- | --- | --- | --- | --- | --- | --- | --- | --- | --- | --- | --- | --- | --- | --- | --- | --- |
| COC(=O)N/N=C/c1c[n+]([O-])c2ccccc2[n+]1[O-] | inactive | inactive | inactive | inactive | inactive | inactive | inactive | 3.32 | -10.1 | -9.78 | 2.7 |  |  |  |  |  |  |
| CCOC(=O)OC(C)OC(=O)[C@@H]1N2C(=O)[C@@H](NC(=O)[C@H](N)c3ccccc3)[C@H]2SC1(C)C (some centres not stated) | inactive | inactive | inactive | inactive | inactive | inactive | inactive |  |  |  |  | 7.44 | -8.91 | -1.55 |  |  |  |
| CC(C)CCCC(C)CCCC(C)CCCCC(C)CCCC(C)CCCC(C)C (configuration not stated) | inactive | inactive | inactive | inactive | inactive | inactive | inactive | 2.81 | 2.23 | -12.7 | 8.73 |  |  |  |  |  |  |
| O=C(O)c1ccc[n+]([O-])c1 | inactive | inactive | inactive | inactive | inactive | inactive | inactive | -13.5 | 12.2 | -25.2 | -21.7 |  |  |  |  |  |  |
| C/C(=C(\CCO)SS/C(CCO)=C(\C)N(C=O)Cc1cnc(C)nc1N)N(C=O)Cc1cnc(C)nc1N | inactive | inactive | inactive | inactive | inactive | inactive | inactive | 0.803 | 1.23 | -2.85 | 0.411 |  |  |  |  |  |  |
| CCN(CC)S(=O)(=O)c1ccc(C(=O)O)cc1 | inactive | inactive | inactive | inactive | inactive | inactive | inactive | -12.2 | -3.35 | -16.8 | -15.2 |  |  |  |  |  |  |
| Cc1ccsc1C(=CCCN1CCC[C@@H](C(=O)O)C1)c1sccc1C | inactive | inactive | inactive | inactive | inactive | inactive | inactive | -2.91 | -7.39 |  | 2.1 |  |  |  |  |  |  |
| CC[C@H](C)[C@H](N)C(=O)O | inactive | inactive | inactive | inactive | inactive | inactive | inactive | -7 | 0.894 |  | 2.32 |  |  |  |  |  |  |
| O[C@@H]1CO[C@H]2[C@@H]1OC[C@@H]2O | inactive | inactive | inactive | inactive | inactive | inactive | inactive | -8.03 | 1.68 |  | -10.9 |  |  |  |  |  |  |
| CC1(C)[C@@H](OC(=O)CCC(=O)O)CC[C@]2(C)[C@H]3C(=O)C=C4[C@@H]5C[C@@](C)(C(=O)O)CC[C@]5(C)CC[C@@]4(C)[C@]3(C)CC[C@@H]12 | inactive | inactive | inactive | inactive | inactive | inactive | inactive |  |  |  |  | -5.99 | -8.6 | -19.2 | -22.2 |  |  |
| O=S1(=O)OC(c2ccc(O)cc2)(c2ccc(O)cc2)c2ccccc21 | inactive | inactive | inactive | inactive | inactive | inactive | inactive | -17.4 | -14.4 |  | 11.5 |  |  |  |  |  |  |
| Cn1cc(C(=O)[C@@H]2CCc3nc[nH]c3C2)c2ccccc21 | inactive | inactive | inactive | inactive | inactive | inactive | inactive |  |  |  |  |  |  |  |  |  |  |
| CC(C)c1cc2c(cc1S(=O)(=O)O)[C@@]1(C)CCC[C@@](C)(C(=O)O)[C@@H]1CC2 | inactive | inactive | inactive | inactive | inactive | inactive | inactive | -17.5 | -7.28 | -18.1 | -15.9 |  |  |  |  |  |  |
| CC1(C)S[C@@H]2[C@H](NC(=O)C(C(=O)O)c3ccccc3)C(=O)N2[C@H]1C(=O)O (some centres not stated) | inactive | inactive | inactive | inactive | inactive | inactive | inactive | 2.69 | -6.27 | -8.84 | 7.57 |  |  |  |  | inactive |  |
| Cc1onc(-c2ccccc2)c1-c1ccc(S(N)(=O)=O)cc1 | inactive | inactive | inactive | inactive | inactive | inactive | inactive | -8.7 | -24.2 |  | -2.89 |  |  |  |  |  |  |
| O=C(O)c1ccc(OCCCOc2ccc(C(=O)O)cc2)cc1 | inactive | inactive | inactive | inactive | inactive | inactive | inactive | -4.79 | -29 | -33.4 | -12 |  |  |  |  |  |  |
| CN[C@@H]1[C@H](O)[C@H](NC)[C@H]2O[C@@]3(O)C(=O)C[C@@H](C)O[C@H]3O[C@@H]2[C@H]1O | inactive | inactive | inactive | inactive | inactive | inactive | inactive |  |  |  |  | -1.47 | -21.3 | 0.484 | -6.42 | inactive |  |
| O=c1[nH]c2cc(C(F)(F)F)c(N3CCOCC3)cc2n(CP(=O)(O)O)c1=O | inactive | inactive | inactive | inactive | inactive | inactive | inactive | -1.62 | -2.48 |  | -20.3 |  |  |  |  |  |  |

| Structure (SMILES) | outcome (Hek293T) | outcome (JEG-3) | Potency (OV90) | outcome (PA-1) | outcome (SKOV3) | outcome (Tov-21-G) | outcome (Tov112D) | activity, negative = cell killing [1, 2] [%] | activity, negative = cell killing [1, 3] [%] | activity, negative = cell killing [1, 4] [%] | activity, negative = cell killing [1, 5] [%] | activity, negative = cell killing [1, 6] [%] | activity, negative = cell killing [1, 7] [%] | activity, negative = cell killing [1, 8] [%] | activity, negative = cell killing [1, 9] [%] | outcome (astro) | Potency ([1]; tumour line A) |
| --- | --- | --- | --- | --- | --- | --- | --- | --- | --- | --- | --- | --- | --- | --- | --- | --- | --- |
| O=C(Cn1ccnc1[N+](=O)[O-])NCc1ccccc1 | inactive | inactive | inactive | inactive | inactive | inactive | inactive | 4.79 | 3.98 | -20.7 | -17.9 |  |  |  |  | inactive |  |
| CCOC(N)=O | inactive | inactive | inactive | inactive | inactive | inactive | inactive | -14.9 | 19.2 | -11.2 | -16.1 |  |  |  |  | inactive |  |
| COc1ccccc1Oc1c(NS(=O)(=O)c2ccc(C(C)(C)C)cc2)nc(-c2ncccn2)nc1OCCO | inactive | inactive | inactive | inactive | inactive | inactive | inactive | -11.9 | -7.18 | -57.2 | -29.9 |  |  |  |  |  |  |
| CC(CN(C)C)C(C)(O)Cc1ccc(Cl)cc1 (configuration not stated) | inactive | inactive | inactive | inactive | inactive | inactive | inactive | -15.1 |  |  | -8.21 |  |  |  |  |  | 20 µM (active) |
| CC(=O)N[C@@H](CC(C)C)C(=O)O | inactive | inactive | inactive | inactive | inactive | inactive | inactive | -11.1 | -9.62 | -21.1 | -11.2 |  |  |  |  |  |  |
| Cc1[nH]c(C)c(Cl)c(=O)c1Cl | inactive | inactive | inactive | inactive | inactive | inactive | inactive | -9.77 | -2.96 | -17.9 | -6.6 |  |  |  |  | inactive |  |
| NS(=O)(=O)c1cc2c(cc1C(F)(F)F)NCNS2(=O)=O | inactive | inactive | inactive | inactive | inactive | inactive | inactive |  |  |  |  | -8.4 | 8.4 | -16.1 | -5.19 |  |  |
| COCC(=O)Nc1c(I)c(C(=O)NCC(O)CO)c(I)c(C(=O)N(C)CC(O)CO)c1I (configuration not stated) | inactive | inactive | inactive | inactive | inactive | inactive | inactive |  |  |  |  | 5.9 | -2.18 | -2.4 | -10.5 | inactive |  |
| CCCCCC(C)N (configuration not stated) | inactive | inactive | inactive | inactive | inactive | inactive | inactive | -17 | -7.45 | -32 | -13.3 |  |  |  |  | inactive |  |
| O=C(/C=C/c1ccc(O)c(O)c1)O[C@@H]1C[C@@](OC(=O)/C=C/c2ccc(O)c(O)c2)(C(=O)O)C[C@@H](O)[C@@H]1O | inactive | inactive | inactive | inactive | inactive | inactive | inactive | 1.43 | -4.97 |  | -11.7 |  |  |  |  |  | 28.2 µM (active) |
| NNc1nnc(NN)c2ccccc12 | inactive | inactive | inactive | inactive | inactive | inactive | inactive | -9.47 | -12.6 |  | -17.6 |  |  |  |  |  |  |
| Nc1ccc(C(=O)Oc2ccccc2)c(O)c1 | inactive | inactive | inactive | inactive | inactive | inactive | inactive |  |  |  | -12.2 |  |  |  |  |  | 11.2 µM (active) |
| Nc1c2c(nc3c1CCC3)CCCC2 | inactive | inactive | inactive | inactive | inactive | inactive | inactive | -2.28 | -13.4 |  | -27.2 |  |  |  |  |  |  |
| OCC(O)CS (configuration not stated) | inactive | inactive | inactive | inactive | inactive | inactive | inactive | -7.05 | -1.81 | -9.33 | -1.31 |  |  |  |  |  |  |
| CNc1c2c(nn1C)CCCC2 | inactive | inactive | inactive | inactive | inactive | inactive | inactive | -7.34 | -0.633 | -5.91 | -14.3 |  |  |  |  |  |  |
| CC(C(=O)O)c1ccc2c(c1)Cc1cccnc1O2 (configuration not stated) | inactive | inactive | inactive | inactive | inactive | inactive | inactive | 1.78 | -8.91 | -13.1 | -25.1 |  |  |  |  | inactive |  |
| NC(N)=NS(=O)(=O)c1ccc(N)cc1 | inactive | inactive | inactive | inactive | inactive | inactive | inactive |  |  |  |  | 3.63 | -6.02 | 9.81 | 6.37 |  |  |
